HPGD block = qHTS Assay for Inhibitors of HPGD (15-Hydroxyprostaglandin Dehydrogenase) | 15-hydroxyprostaglandin dehydrogenase [NAD(+)] (Homo sapiens), P15428 | 150,000 tested, 4.3% active | Potency, µM, for the others: at the top dose activity change, negative = inhibition, usual class: inhibitors | purified HPGD, NADH fluorescence kinetic, PGE2 substrate; active = well fitted inhibition curve with a large enough effect, not every such curve was filed as active; inconclusive = small, poorly fitted or top-dose-only effect, or another doubt; inactive = no such curve, though single readings can be large or run the other way; note: potency is the fitted concentration of half-maximal effect
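NADH formation kinetics: reaction with 30 uM PGE2 and 1 mM NAD+ (final), 20 nM enzyme, Tris-HCl pH 8 with Tween 20, after 15 min compound preincubation at room temperature. Fluorescence change, last versus first of five reads.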
ALDH1A1 block = qHTS Assay for Inhibitors of Aldehyde Dehydrogenase 1 (ALDH1A1). Potency, µM (top dose mostly 75.3 µM), without a hit: at the highest dose activity, negative = inhibition, hits mostly inhibitors. AID 1030, 2008. 220,000 tested, 7.3% active. Aldehyde dehydrogenase 1A1 (Homo sapiens), P00352. Purified ALDH1A1, NADH fluorescence, propionaldehyde substrate; active = well fitted inhibition curve with a large enough effect, not every such curve was filed as active; inconclusive = small, poorly fitted or top-dose-only effect, or another doubt; inactive = no such curve, though single readings can be large or run the other way;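 note: potency is the fitted concentration of half-maximal effect; plate controls were no enzyme wells and a reference inhibitor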
IMPase cell inh = qHTS Assay for Identifying the Cell-Membrane Permeable IMPase Inhibitors; Inositol monophosphatase 1 (Rattus norvegicus), P97697; CHO-M1 cells, IP1 accumulation, HTRF TR-FRET ratio; inhibition (IP1 accumulation), % at 46.1 µM; 120,000 tested, under 10 active; AID 901, 2007; active = well fitted curve in the direction sought with a large enough effect in the signal ratio, not every such curve was filed as active; inconclusive = small, poorly fitted or top-dose-only effect, or a change in a side signal; inactive = no such curve, though single readings can be large or run the other way; the % refers to the signal ratio;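 note: cells stimulated with carbachol in lithium chloride buffer; plate controls were DMSO basal wells for no effect and reference inhibitor wells for full effect; higher means more IMPase inhibition seen as more IP1 and lower FRET ratio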
Target sequence (P97697 whole entry, looked up): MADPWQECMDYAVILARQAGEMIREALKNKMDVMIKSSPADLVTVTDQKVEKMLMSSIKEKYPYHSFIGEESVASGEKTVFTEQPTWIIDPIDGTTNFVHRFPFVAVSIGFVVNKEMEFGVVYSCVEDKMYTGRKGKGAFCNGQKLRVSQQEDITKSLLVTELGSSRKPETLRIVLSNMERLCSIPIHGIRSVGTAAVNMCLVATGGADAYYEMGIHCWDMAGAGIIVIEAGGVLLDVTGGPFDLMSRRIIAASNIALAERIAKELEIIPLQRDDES
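Carbachol-driven Gq signalling in CHO-M1 cells (2000/well) generates IP1. Compounds that block IMPase raise IP1 and so reduce the FRET signal from Eu-anti-IP1 and d2-IP1 after a 10 min room-temperature lysis.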
PNC assembly inh = High Content Assay for Compounds that inhibit the Assembly of the Perinucleolar Compartment; activity change (PNC), negative = inhibition, % at 10 µM; PC3M PTB-GFP, PNC prevalence imaging, 16 h; active compounds read low; 140,000 tested, 3.1% active;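 active = readout at or below -70, meaning at least 70% loss of cells showing the perinucleolar compartment, a nuclear body marking cancer cells; inconclusive = readout between -30 and a set limit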;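 note: plate controls were DMSO wells for no effect and camptothecin positive control wells for full effect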
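Read-out is percentage of cells bearing a perinucleolar compartment, from automated 20x imaging of fixed, Hoechst-stained PC3M PTB-GFP cells. Cells were seeded 4 h, then exposed 16 h to compound (23 nl of library stock) in duplicate plates.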
NPSR antagonist = qHTS Assay for Antagonists of the Neuropeptide S Receptor: cAMP Signal Transduction; 220,000 tested, 1% active; CHO-NPSR cells, cAMP TR-FRET, antagonist mode; Potency, µM (top dose mostly 38.3 µM), inactives show top-dose activity change, negative = inhibition, usual class: inhibitors; note: potency is the fitted concentration of half-maximal effect; nearly all actives have a fitted effect of over 50% in size
Target sequence (Q6W5P4 whole entry, looked up): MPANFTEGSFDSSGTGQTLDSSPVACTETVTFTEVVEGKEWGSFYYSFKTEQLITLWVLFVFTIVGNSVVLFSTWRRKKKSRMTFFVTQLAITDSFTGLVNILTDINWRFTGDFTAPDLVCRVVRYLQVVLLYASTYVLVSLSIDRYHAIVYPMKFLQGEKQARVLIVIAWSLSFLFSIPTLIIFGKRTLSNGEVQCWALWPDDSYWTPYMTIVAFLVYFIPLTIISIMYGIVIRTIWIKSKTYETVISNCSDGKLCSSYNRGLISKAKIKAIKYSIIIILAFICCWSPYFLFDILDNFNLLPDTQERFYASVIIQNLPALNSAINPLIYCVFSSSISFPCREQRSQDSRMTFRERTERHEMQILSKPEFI
IMPase Li cell = qHTS Assay for Identifying the Cell-Membrane Permeable IMPase Inhibitors: Potentiation with Lithium. CHO-M1 cells, IP1 TR-FRET (IP-One), carbachol + lithium. 210,000 tested, 0.35% active. Potency, µM (top dose mostly 59.4 µM), for the others: at the top dose activity, negative = IMPase inhibition, most hits filed as inhibitors. AID 1457, 2008;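 note: IP1 builds up when IMPase is blocked and the TR-FRET signal falls; potency is the fitted concentration of half-maximal effect; plate controls were basal vehicle for no effect and high inhibitor control for full effect; nearly all actives have a fitted effect of over 50% in size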
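CHO-M1, 2000 cells/well, 16–30 h culture; cpd + low Li+, 30 min 37C; lysis with d2-IP1/Eu-anti-IP1 Ab, 10 min RT; TR-FRET 665/620 ratio and 620 channel; AC50 via Hill.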
Numbers without * were called inactive; ? = inconclusive; . = no result shown; [ ] = remark or other dose. Sampled rows, rich in hits. Any-hit rate of the full collection: about 11%. Unless noted, calls come from the whole dose curve; as a rule, active = well fitted curve in the direction sought with a large enough effect; inconclusive = small, poorly fitted or top-dose-only effect, or another doubt; inactive = no such curve, though single readings can be large; an effect the other way counts as inactive or inconclusive. Unless noted, % is set by controls: 0 for no effect and ±100 for the full control effect.

SMILES	HPGD block	ALDH1A1 block	IMPase cell inh	PNC assembly inh	NPSR antagonist	IMPase Li cell
Cc1nc2c(cc1C(=O)N/N=C/c1ccc([N+](=O)[O-])cc1)c(=O)n(C)c(=O)n2C	-3.2%	1.5%	-1.6	-19.6	24.3%	-0.8%
COc1ccccc1NC(=O)CSc1c2c(nc3ccccc13)CCC2	-25.6%	3.2%	.	-16.3	23.3%	13.7%
CSc1ncccc1C(=O)OCC(=O)Nc1cc(C(F)(F)F)ccc1N1CCOCC1	-14.6%	1.5%	6.8	?	?	28.4%[38.3 µM]
CCN1C(=O)/C(=C\N2CCN(C(=O)c3ccco3)CC2)SC1=S	.	?	.	.	23.0%	.
CC1CCCN(c2ccc(C(=O)NCc3ccccc3)cn2)C1 (stereo not given)	.	?	.	.	-13.3%	2.8%
Cc1ccc(NC(=S)NC(NC(=O)c2ccco2)C(Cl)(Cl)Cl)cc1 (stereo not given)	-23.1%	28.2µM*	18.3	-6.4	-17.5%[46.1 µM]	16.5%[38.3 µM]
CCOC(=O)c1sc(NC(=O)CNC(=O)Cn2cnc3sc(C)c(C)c3c2=O)nc1C	-6.9%	1.2%	6.4	-19.1	-7.3%[46.1 µM]	4.4%[38.3 µM]
Cn1cc(CN(CCCN2CCOCC2)C(=S)Nc2cccc(Cl)c2)c2ccccc21	-6.9%	-8.0%	0.4	20.3	-20.9%	0.4%
Cc1ccc(/C=C/C(=O)N2CC(=O)Nc3ccccc32)o1	.	20µM*	.	.	-10.8%	-0.5%
Cc1ccc(-n2c(=O)[nH]c3c(oc4ccccc43)c2=O)cc1	.	?	.	.	-20.6%	-4.7%
CCOC(=O)C1CCCN(c2cc(C)nc3cc(-c4ccc(F)cc4)nn23)C1 (stereo not given)	-11.5%	-5.3%	7.7	-90.2*	-15.7%[7.67 µM]	8.5%[38.3 µM]
Cc1nn(-c2ccccc2)c2c1C(c1ccccc1)C(C#N)=C(N)O2 (stereo not given)	31.6µM*	3.55µM*	18.8	5.4	-10.0%[46.1 µM]	3.0%
CC1CCC2(CC1)NC(=O)N(CC(=O)c1cn(CCC#N)c3ccccc13)C2=O (stereo not given)	.	7.08µM*	.	.	-15.0%	.
CCc1cccc(C)c1NC(=O)c1cccc(N(C)C)c1	14.1µM*	?	0.4	-26.4	-18.4%[46.1 µM]	6.7%[38.3 µM]
COc1ccc(CNC(=O)CCSCc2cccc(Cl)c2)c(OC)c1	28.2µM*	?	?	-24.4	6.0%[46.1 µM]	10.1%
O=[N+]([O-])c1ccccc1/C=N/n1c(C2CCCCC2)n[nH]c1=S	15.8µM*	7.08µM*	2.3	19.2	-35.6%	21.5%
COCCn1c(SCc2nnc(-c3ccccc3)o2)nc2sc3c(c2c1=O)CCC3	7.08µM*	-7.6%	8.7	51.3	?	21.7%[38.3 µM]
CCOC(=O)/C(=C/c1ccc(F)cc1)NC(C)=O	-8.8%	-22.4%	-14.4	-2.9	12.4%	3.8%
COc1ccc(-n2c(=O)c(C)nc3cncnc32)cc1	-29.6%	25.1µM*	.	.	.	3.4%
CSc1ccccc1C(=O)NCC1CCCO1 (stereo not given)	15.8µM*	6.7%	1.3	12.3	22.3%[46.1 µM]	8.4%[38.3 µM]
Cc1cccc(CC2CC(=O)N(c3nc4ccccc4s3)C2=O)c1 (stereo not given)	.	-8.5%	.	.	-32.3%	2.3%
c1ccc(Cc2nn3c(C4COc5ccccc5O4)nnc3s2)cc1 (stereo not given)	8.91µM*	2µM*	1.0	?	-9.1%[46.1 µM]	10.1%
CCc1ccc(OCC(O)CN2CCN(c3ccccc3)CC2)cc1 (stereo not given)	-6.8%	-6.2%	2.4	-27.6	-4.3%[46.1 µM]	-6.2%[38.3 µM]
CCN(CC)S(=O)(=O)c1ccc(N2CCOCC2)c(NC(=O)Cc2ccccc2)c1	-9.4%	12.6µM*	-4.4	75.4	-7.0%	11.3%
Cc1ccccc1C(=O)N1CCN(c2ccccn2)CC1	-28.0%	?	0.0	-9.3	-8.8%[46.1 µM]	12.8%
SMILES	HPGD block	ALDH1A1 block	IMPase cell inh	PNC assembly inh	NPSR antagonist	IMPase Li cell
CCCC1c2ccc(C)n2CCN1C(=O)Nc1ccc(F)cc1 (stereo not given)	-11.0%	?	6.8	118.6	-6.8%[46.1 µM]	6.6%[38.3 µM]
CCCOc1ccc(/C(O)=C2/C(=O)C(=O)N(CCCOC)C2c2ccncc2)cc1 (stereo not given)	-18.2%	-6.2%	-7.5	?	19.6%[46.1 µM]	-24.2%[38.3 µM]
CC(=O)Oc1cccc(N2C(=O)C3C4C=CC(C4)C3C2=O)c1 (stereo not given)	-10.2%	10.1%	-0.2	-1.0	-2.1%[46.1 µM]	-17.0%[38.3 µM]
COc1ccc(CSc2nnc(N)s2)cc1F	-21.0%	-71.5%	3.5	-10.3	-12.8%[46.1 µM]	-18.9%[38.3 µM]
C=CCn1c(=O)c(C(=O)NCCNCC)c(O)c2ccccc21	.	-3.4%	2.9	3.9	13.7%[46.1 µM]	.
Cc1csc(SCC(=O)Nc2ccc(S(=O)(=O)N3CCCC3)cc2)n1	-17.8%	14.1µM*	-3.8	15.2	-15.3%[46.1 µM]	12.7%[38.3 µM]
COc1ccc(C)cc1-n1nnnc1SCc1cn2ccsc2n1	-1.5%	14.1µM*	13.5	26.3	5.5%[7.67 µM]	6.0%[38.3 µM]
CO/N=C\Cc1oc(=O)c(NC(=O)c2ccccc2)cc1C(=O)OC	-11.0%	22.4µM*	0.4	-6.9	-8.1%[46.1 µM]	5.1%[38.3 µM]
Cc1c(Cl)c(-c2n[nH]c(=S)n2-c2ccc(F)cc2)nn1C	-21.5%	?	?	10.2	?	11.2µM*
Cc1ccccc1OCC(=O)N(Cc1ccc(N(C)C)cc1)C1CCS(=O)(=O)C1 (stereo not given)	-3.1%	11.2µM*	6.1	-10.2	-10.9%[46.1 µM]	-0.6%[38.3 µM]
O=C(O)CSc1c2c(nc3cc(C(=O)N4CCOCC4)ccc13)CCCC2	3.98µM*	-1.6%	-5.3	28.7	0.4%[46.1 µM]	-4.4%[38.3 µM]
O=C1Nc2ccccc2N=C(c2ccccc2)C1N1CCOCC1 (stereo not given)	-10.6%	22.4µM*	-1.8	?	2.5%[46.1 µM]	-9.7%[38.3 µM]
O=C1CC(c2ccc3c(c2)OCO3)c2cc(O)ccc2O1 (stereo not given)	39.8µM*	?	.	.	.	31.3%
CC1Cc2ccccc2N1C(=O)CSC1=NCCS1 (stereo not given)	-17.5%	?	3.0	10.5	11.6%[7.67 µM]	-20.6%[38.3 µM]
COc1ccc(NC(=O)Cn2nnc(-c3ccccc3NC(=O)c3cccs3)n2)cc1	-27.6%	10.9%	2.0	?	-10.2%[46.1 µM]	-9.6%[38.3 µM]
O=C(CCCn1c(=O)[nH]c2cc(Cl)ccc2c1=O)NCCCN1CCCC1	-13.2%	12.1%	5.6	22.3	-6.8%[46.1 µM]	21.5%[38.3 µM]
Cc1cccc(Oc2nc3c(c(=O)n(C)c(=O)n3C)n2C)c1	.	-2.1%	7.1	.	-9.5%	0.7%
